According to PubChem BioAssay AID1159580 (chemical genetic matrix, 2015):
Values joined by “and” are separate entries in the source; they are usually repeats but may differ in a detail not shown here. Equal values may be shown once. About 2,000 (36%) of roughly 5,500 compounds were called active. Not shown: some 18% with an inconclusive outcome. No stated cut-off is given here; in the data, active means normalized growth mostly below about 0.91 (no sharp cut-off); inconclusive means no clear call, values can overlap the other calls; inactive means mostly above about 0.92. Some of the results follow.

Test: chemical genetic growth profiling, strain panel (AID 1159580);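 further: tested at 20 µM; growth read once vehicle control cultures reached saturation at 30 °C; 1 = growth at the plate median or of vehicle wells; lower values mean less growth of the strain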
Details: S. cerevisiae deletion strains, growth OD

Measured: normalized growth

Cn1c(=O)c2c(ncn2CCO)n(C)c1=O
inactive: locus YAL013W, strain DEP1, hits give low values 1 | locus YAL021C, strain ccr4, hits give low values 1.02 | locus YAL026C, strain drs2, hits give low values 1.02 | locus YAL030W, strain snc1, hits give low values 1.02 | locus YBL061C, strain skt5, hits give low values 1.03 | locus YBR009C, strain hhf1, hits give low values 1.02 | locus YBR021W, strain FUR4, hits give low values 1.04 | locus YBR023C, strain chs3, hits give low values 1.01 | locus YBR171W, strain sec66, hits give low values 1.03 | locus YBR229C, strain ROT2, hits give low values 1 | locus YBR231C, strain swc5, hits give low values 1.02 | locus YBR279W, strain paf1, hits give low values 1.02 | locus YCL011C, strain gbp2, hits give low values 1.02 | locus YCL016C, strain dcc1, hits give low values 1.01 | locus YCL029C, strain bik1, hits give low values 1.02 | locus YCL061C, strain MRC1, hits give low values 1.02 | locus YCL069W, strain vba3, hits give low values 1.02 | locus YCR088W, strain abp1, hits give low values 1.02 | locus YDL005C, strain med2, hits give low values 1.02 | locus YDL035C, strain GPR1, hits give low values 0.997 | locus YDL040C, strain nat1, hits give low values 1.01 | locus YDL074C, strain BRE1, hits give low values 1.04 | locus YDL101C, strain DUN1, hits give low values 1.02 | locus YDL134C, strain PPH21, hits give low values 1 | locus YDL185W, strain tfp1, hits give low values 1 | locus YDL192W, strain arf1, hits give low values 1.01 | locus YDR001C, strain nth1, hits give low values 1.02 | locus YDR069C, strain doa4, hits give low values 1.03 | locus YDR101C, strain arx1, hits give low values 1.01 | locus YDR137W, strain rgp1, hits give low values 1.04 | locus YDR150W, strain NUM1, hits give low values 1 | locus YDR159W, strain sac3, hits give low values 1.02 | locus YDR162C, strain NBP2, hits give low values 1.01 | locus YDR195W, strain ref2 0.995 | locus YDR297W, strain sur2, hits give low values 1 | locus YDR318W, strain mcm21, hits give low values 1 | locus YDR334W, strain swr1, hits give low values 1.02 | locus YDR335W, strain msn5, hits give low values 1.02 | locus YDR388W, hits give low values 0.998 | locus YDR392W, strain spt3, hits give low values 1.03 | locus YDR502C, strain sam2, hits give low values 0.978 | locus YEL003W, strain gim4, hits give low values 1.02 | locus YEL037C, strain rad23, hits give low values 1.05 | locus YEL061C, strain CIN8 (second series), hits give low values 1.02 | locus YEL061C, strain CIN8, hits give low values 1 | locus YER015W, strain faa2, hits give low values 1.02 | locus YER016W, strain bim1, hits give low values 1.01 | locus YER110C, hits give low values 1.01 | locus YER111C, strain swi4, hits give low values 1.03 | locus YER155C, strain BEM2 (second series), hits give low values 1.04 | locus YER155C, strain BEM2, hits give low values 1.01 | locus YER167W, strain BCK2, hits give low values 0.979 | locus YFR010W, strain ubp6, hits give low values 1.02 | locus YGL078C, strain dbp3, hits give low values 0.994 | locus YGL086W, strain mad1, hits give low values 0.986 | locus YGL167C, strain pmr1, hits give low values 1.02 | locus YGL173C, strain kem1, hits give low values 1.03 | locus YGL227W, strain vid30, hits give low values 1 | locus YGL240W, strain doc1, hits give low values 1.02 | locus YGL248W, strain PDE1, hits give low values 1.01 | locus YGL253W, strain hxk2, hits give low values 1.02 | locus YGR078C, strain PAC10, hits give low values 1.02 | locus YGR135W, strain pre9, hits give low values 0.971 | locus YGR229C, strain SMI1, hits give low values 0.99 | locus YGR252W, strain gcn5, hits give low values 0.912 | locus YHR013C, strain ard1, hits give low values 1.04 | locus YHR027C, strain rpn1, hits give low values 1 | locus YHR030C, strain SLT2, hits give low values 0.999 and 0.984 | locus YHR079C, strain IRE1 (second series), hits give low values 1.01 | locus YHR079C, strain IRE1, hits give low values 0.974 | locus YHR094C, strain hxt1, hits give low values 0.998 | locus YHR129C, strain ARP1, hits give low values 1.02 | locus YHR142W, strain chs7, hits give low values 1.02 | locus YHR200W, strain rpn10, hits give low values 0.994 | locus YIL066C, strain RNR3, hits give low values 1.01 | locus YIL073C, strain SPO22, hits give low values 0.927 | locus YIL125W, strain kgd1, hits give low values 0.988 | locus YIR030C, strain dcg1, hits give low values 1.01 | locus YJL092W, strain hpr5, hits give low values 1.02 | locus YJL095W, strain BCK1 (second series), hits give low values 1 | locus YJL095W, strain BCK1, hits give low values 1.04 and 0.969 | locus YJL115W, strain asf1, hits give low values 1.02 | locus YJL129C, strain trk1, hits give low values 1.04 | locus YJL134W, strain LCB3, hits give low values 1.01 | locus YJL154C, strain vps35, hits give low values 1.02 | locus YJL164C, strain tpk1, hits give low values 1.02 | locus YJL166W, strain qcr8, hits give low values 1.02 | locus YJL168C, strain set2, hits give low values 1.01 | locus YJL187C, strain SWE1 (second series), hits give low values 1.03 | locus YJL187C, strain SWE1, hits give low values 1.01 | locus YJR043C, strain POL32, hits give low values 1.03 | locus YJR066W, strain TOR1, hits give low values 0.909
